According to the supplement of paper PMC9117331:

How the values were obtained:
Conditions in all cases: 0.5 µM; time after treatment 48 h; PC9 signalome
[1] = system: PC9; experiment: AKT reporter activity score (signed KS statistic vs DMSO) (signed KS statistic (-1 to 1)); higher = stronger activation of the pathway reporter relative to DMSO
[2] = system: PC9; experiment: RAR reporter activity score (signed KS statistic vs DMSO) (signed KS statistic (-1 to 1)); higher = stronger activation of the pathway reporter relative to DMSO
[3] = system: PC9; experiment: PKC reporter activity score (signed KS statistic vs DMSO) (signed KS statistic (-1 to 1)); higher = stronger activation of the pathway reporter relative to DMSO
[4] = system: PC9; experiment: PKA reporter activity score (signed KS statistic vs DMSO) (signed KS statistic (-1 to 1)); higher = stronger activation of the pathway reporter relative to DMSO
[5] = system: PC9; experiment: p38 reporter activity score (signed KS statistic vs DMSO) (signed KS statistic (-1 to 1)); higher = stronger activation of the pathway reporter relative to DMSO
[6] = system: PC9; experiment: HIF reporter activity score (signed KS statistic vs DMSO) (signed KS statistic (-1 to 1)); higher = stronger activation of the pathway reporter relative to DMSO
[7] = system: PC9; experiment: ERK reporter activity score (signed KS statistic vs DMSO) (signed KS statistic (-1 to 1)); higher = stronger activation of the pathway reporter relative to DMSO
[8] = system: PC9; experiment: JNK reporter activity score (signed KS statistic vs DMSO) (signed KS statistic (-1 to 1)); higher = stronger activation of the pathway reporter relative to DMSO
[9] = system: PC9; experiment: WNT reporter activity score (signed KS statistic vs DMSO) (signed KS statistic (-1 to 1)); higher = stronger activation of the pathway reporter relative to DMSO
[10] = system: PC9; experiment: NFkB reporter activity score (signed KS statistic vs DMSO) (signed KS statistic (-1 to 1)); higher = stronger activation of the pathway reporter relative to DMSO
[11] = system: PC9; experiment: YAP/TAZ reporter activity score (signed KS statistic vs DMSO) (signed KS statistic (-1 to 1)); higher = stronger activation of the pathway reporter relative to DMSO

Compound	AKT reporter activity score [1]	RAR reporter activity score [2]	PKC reporter activity score [3]	PKA reporter activity score [4]	p38 reporter activity score [5]	HIF reporter activity score [6]	ERK reporter activity score [7]	JNK reporter activity score [8]	WNT reporter activity score [9]	NFkB reporter activity score [10]	YAP/TAZ reporter activity score [11]
CC(C)NC[C@@H](C(=O)N1CCN(c2ncnc3c2[C@H](C)C[C@H]3O)CC1)c1ccc(Cl)cc1 [Ipatasertib (GDC-0068)]	-0.688	-0.297	-0.0598	0.241	-0.0739	-0.228	0.0863	-0.0989	0.0644	0.0919	-0.0823
CO[C@H]1C[C@@H]2CC[C@@H](C)[C@@](O)(O2)C(=O)C(=O)N2CCCC[C@H]2C(=O)O[C@H]([C@H](C)C[C@@H]2CC[C@@H](O)[C@H](OC)C2)CC(=O)[C@H](C)/C=C(\C)[C@@H](O)[C@@H](OC)C(=O)[C@H](C)C[C@H](C)/C=C/C=C/C=C/1C [Rapamycin (Sirolimus)]	0.0788	-0.291	-0.0424	0.0838	-0.0405	-0.242	0.0931	-0.0966	0.0535	0.0606	0.12
Cn1cnc2c(F)c(Nc3ccc(Br)cc3Cl)c(C(=O)NOCCO)cc21 [AZD6244 (Selumetinib)]	0.282	-0.154	-0.074	-0.0961	0.0759	-0.125	-0.348	0.145	0.091	0.0644	0.164
O=C(Nc1cc(C(F)(F)F)cc(C(F)(F)F)c1)c1cc(Cl)ccc1O	-0.694	0.372	0.146	-0.27	0.0561	0.485	-0.0507	0.113	0.101	0.111	0.257
CC(=O)Nc1cccc(-n2c(=O)n(C3CC3)c(=O)c3c(Nc4ccc(I)cc4F)n(C)c(=O)c(C)c32)c1	0.278	0.158	-0.0489	-0.226	0.0617	-0.114	-0.491	0.181	0.129	0.158	0.324
CCn1c(-c2nonc2N)nc2c(C#CC(C)(C)O)ncc(OC[C@H]3CCCNC3)c21	-0.513	-0.292	-0.0561	0.119	-0.189	-0.224	0.134	0.058	0.151	0.0699	-0.0459
CN1CCN(c2nc(C3=C(c4c[nH]c5ccccc45)C(=O)NC3=O)c3ccccc3n2)CC1 [Sotrastaurin (AEB071)]	0.195	-0.104	0.0333	0.144	0.268	0.0348	-0.0912	0.155	0.0742	-0.26	-0.0765
Cc1nc(NC(=O)N2CCC[C@H]2C(N)=O)sc1-c1ccnc(C(C)(C)C(F)(F)F)c1 [Alpelisib (BYL719)]	-0.308	0.0272	-0.0493	-0.0979	0.131	-0.123	0.0754	-0.0947	0.0988	0.0495	-0.125
O=C(NCCCNc1nc(Nc2cccc(NC(=O)N3CCCC3)c2)ncc1I)c1cccs1	-0.261	-0.0747	0.054	-0.174	0.125	-0.0537	-0.0698	-0.102	-0.101	0.0689	-0.0931
O=C(/C=C/c1cccc(S(=O)(=O)Nc2ccccc2)c1)NO [Belinostat (PXD101)]	-0.067	0.675	0.12	-0.172	-0.223	0.488	-0.315	-0.122	0.155	0.0869	0.484
C[C@H](NC(=O)Cc1cc(F)cc(F)c1)C(=O)N[C@@H]1C(=O)N(C)c2ccccc2-c2ccccc21	-0.303	0.0626	0.0325	-0.0914	0.0414	-0.0336	-0.123	-0.138	-0.0477	-0.12	-0.114
COc1cc2ncnc(Nc3ccc(F)c(Cl)c3)c2cc1OCCCN1CCOCC1 [Gefitinib (Iressa)]	-0.363	0.5	0.0998	-0.3	-0.282	0.136	-0.664	0.166	0.25	0.184	0.4
COc1cc2ncnc(Nc3ccc(F)c(Cl)c3)c2cc1NC(=O)/C=C/CN1CCCCC1	-0.392	0.516	0.0863	-0.547	-0.404	0.138	-0.698	-0.159	0.343	0.23	0.338
CCN1CCN(Cc2ccc(Nc3ncc(F)c(-c4cc(F)c5nc(C)n(C(C)C)c5c4)n3)nc2)CC1	-0.454	0.2	0.128	-0.473	-0.118	0.484	0.0461	0.34	0.767	0.239	0.183
Cc1cc(C(=O)NOCCO)c(Nc2ccc(I)cc2F)n(C)c1=O	-0.0809	0.337	0.0992	-0.257	0.108	0.0532	-0.629	0.22	0.0922	0.224	0.448
Cn1c(=O)c(F)c(Nc2ccc(I)cc2F)c2c(=O)n(C[C@@H](O)CO)cnc21	0.104	0.28	0.0748	-0.176	0.193	0.0238	-0.525	0.245	-0.0866	0.274	0.513
COc1ncc(-c2ccc3nccc(-c4ccnnc4)c3c2)cc1NS(=O)(=O)c1ccc(F)cc1F	-0.778	0.43	0.0478	-0.254	-0.499	0.0783	-0.33	-0.305	0.123	0.192	0.18
C#CCC(Cc1cnc2nc(N)nc(N)c2n1)c1ccc(C(=O)N[C@@H](CCC(=O)O)C(=O)O)cc1 (some centres undefined) [Pralatrexate(Folotyn)]	-0.334	0.231	0.0797	-0.237	-0.0729	0.149	-0.257	0.0731	0.0527	0.0639	0.223
CCN(CC)CCNC(=O)c1c(C)[nH]c(/C=C2\C(=O)Nc3ccc(F)cc32)c1C [Sunitinib Malate (Sutent)]	0.076	-0.28	-0.0463	0.13	0.139	-0.147	0.0665	0.0727	-0.103	-0.134	-0.0629
